# Compound activity: PubChem, Broad Institute
# U2OS ROS induce – inducers of reactive oxygen species in cancer cells | U2OS ROS induction, H2DCF-DA fluorescence | ROS induction (% of piperlongumine), % at 10 µM | hit rate 2% among 46,000 | AID 624156; in the data active = ROS induction above about 79%, passing the limit was not always enough;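 note: 0% = DMSO vehicle median and 100% = reference compound median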
# An asterisk follows results filed as active. Many of the other results were omitted from the sample, so hits are more common in it than they were.
SMILES,U2OS ROS induce
Cc1ccc(CSc2nc3ccccc3c(=O)n2CCc2ccccc2)cc1,17
C[C@@H]1CN([C@@H](C)CO)C(=O)c2cccc(NS(=O)(=O)c3ccccc3)c2O[C@@H]1CN(C)C(=O)Nc1ccc2c(c1)OCO2,-10
Cc1oc(-c2ccccc2)nc1CSc1nncn2c1cc1occc12,-3
C[C@@H]1CCCCO[C@H](CN(C)C(=O)c2ccccc2)[C@@H](C)CN([C@H](C)CO)C(=O)c2cc(NS(=O)(=O)c3cccs3)ccc2O1,9
Cc1cc(C(=O)Nc2cccc3c2O[C@@H](CN(C)Cc2ccc(-c4ccccc4)cc2)[C@H](C)CN([C@H](C)CO)C3=O)n(C)n1,78*
CCN(CC)C(=O)c1c(NC(=O)c2cccs2)sc2c1CCCC2,5
CCCCn1c2ccccc2c2nnc(SCC(=O)c3ccccc3)nc21,-6
CCOc1ccc(NC(=O)CNS(=O)(=O)c2ccc3c(c2)C(C)(C)C(=O)N3C)cc1,-6
COc1cc(/C=C/C(=O)CC(=O)/C=C/c2ccc(O)c(OC)c2)ccc1O,43
C=CCNC(=O)[C@H]1[C@@H]2C(=O)O[C@@H](c3ccccc3)[C@@H](c3ccccc3)N2[C@@H](c2ccc(O)cc2)[C@]12C(=O)Nc1ccc(C#Cc3ccc(OC)cc3)cc12,11
COc1ccc(NS(=O)(=O)Cc2ccccc2)cc1,-6
Cc1ccc(C(=O)NCCC2=CCCCC2)cc1,4
NNC(=O)CCCNc1ccc(Cl)cc1,-7
COc1ccc(NC(=O)/C=C/c2ccccc2)cc1,1
O=C(/C=C/c1ccccc1)Oc1ccc2oc(=O)sc2c1,-7
COc1ccc(/C=N/NC(=O)c2cccc(C(=O)NO)c2)cc1O,1
O=C(CSc1ccccn1)NCC(=O)c1ccccc1,-7
C=CC[C@@]12N=C(c3ccc(OCCCO)cc3)O[C@@H]1c1ccccc1CN(Cc1ccccc1)C2=O,45
C=CCN1C(=O)[C@@]2(O[C@@H](CCn3cc(CCO)nn3)[C@H]([Si](C)(C)c3ccc(OC)cc3)[C@H]2C)c2ccccc21,27
C[C@@H]1CN([C@@H](C)CO)C(=O)c2cc(NC(=O)C3CC3)ccc2O[C@H]1CN(C)C(=O)Nc1ccc(C(F)(F)F)cc1,20
C[C@@H]1CCCCO[C@H](CN(C)Cc2ccc(C(F)(F)F)cc2)[C@@H](C)CN([C@H](C)CO)C(=O)c2cc(NC(=O)C3CCCCC3)ccc2O1,87*
CC(=O)OC[C@H]1O[C@@H](Oc2cc(OC(C)=O)c3c(=O)cc(-c4ccc(OC(C)=O)cc4)oc3c2)[C@H](OC(C)=O)[C@@H](OC(C)=O)[C@@H]1OC(C)=O,246*
C[C@H]1CN([C@@H](C)CO)C(=O)Cc2cc(NC(=O)Cc3cn(C)c4ccccc34)ccc2O[C@H]1CN(C)Cc1ccc(C(=O)Nc2ccccc2N)cc1,26
O=C(Cn1cnc2c(nnn2-c2cccc(Cl)c2)c1=O)N1CCCc2ccccc21,-11
CC(C)c1ccc(S(=O)(=O)NCCOC23CC4CC(CC(C4)C2)C3)cc1,0
COc1ccc(C#Cc2cnc3c(c2)C(=O)N([C@H](C)CO)C[C@H](C)[C@H](CN(C)C(=O)Nc2ccc4c(c2)OCO4)O3)cc1OC,118*
CC(=O)Nc1cc(C(=O)NCCCN2CCC(C)CC2)ccc1S(=O)(=O)c1ccc(Cl)cc1,-1
C=CCNC(=O)[C@H]1[C@@H]2C(=O)O[C@@H](c3ccccc3)[C@@H](c3ccccc3)N2[C@@H](c2ccccc2OCCO)[C@]12C(=O)Nc1ccc(C#CCC(C(=O)OC)C(=O)OC)cc12,185*
Cc1[nH]c(-c2ccc(F)cc2)cc1C(=O)NCCc1ccc(S(N)(=O)=O)cc1,37
O=C(NCc1cccs1)c1ccc2c(c1)N(Cc1ccccc1)C(=O)CS2,0
